# Compound activity: PubChem BioAssay, National Center for Advancing Translational Sciences (NCATS)
# EPAC2 antagonist = qHTS for Antagonist of cAMP-regulated guanine nucleotide exchange factor 2 (EPAC2): primary screen; Rap guanine nucleotide exchange factor 4 (Homo sapiens), Q8WZA2; EPAC2 GEF exchange of Rap1B-BODIPY-GDP, fluorescence; Potency, µM (series often up to 114 µM), without a hit: top-dose activity, negative = inhibition, most hits filed as inhibitors; actives 0.18% (n = 360,000); AID 720708, 2013; also: potency is read from the fitted curve at half-maximal effect; % is scaled to controls: 0 for no effect and ±100 for the full control effect; nearly all actives have a fitted effect of over 45% in size
# KCNH2 3.1 inh = qHTS for Inhibitors of KCHN2 3.1: Mutant qHTS. actives 0.95% (n = 340,000). Potassium voltage-gated channel subfamily H member 2, brain isoform KCNH2 3.1 (human). U2OS KCNH2 3.1, thallium flux FluxOr; stronger effect = lower value. activity change, % (tested at about 1.8 µM);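 active = maximum activity change below -70%; inconclusive = maximum activity change from -70% to -50%; inactive = maximum activity change above -50%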;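 also: thallium influx rate constant from kinetic fluorescence after stimulation buffer; % is scaled to controls: 0 for no effect and ±100 for the full control effect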
#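 Thallium flux read-out: FluxOr dye with Red40 quencher in HBSS/HEPES, 45 min at RT. Rate constants from kinetic reads were normalized to positive and negative DMSO controls. Cells: U2OS virally expressing the 3.1 isoform.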
# EPAC1 antagonist = qHTS for Antagonist of cAMP-regulated guanine nucleotide exchange factor 3 (EPAC1): primary screen; Rap guanine nucleotide exchange factor 3 (Homo sapiens), O95398; EPAC1 GEF assay, Rap1b-BODIPY-GDP exchange fluorescence; Potency, µM (titrated, usually from 115 µM), for the others: at the top dose activity change, negative = inhibition, actives largely listed as inhibitors; actives 0.14% (n = 360,000); AID 720709, 2013;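 also: potency is read from the fitted curve at half-maximal effect; plate controls were vehicle for no effect and positive control for full effect; nearly all actives have a fitted effect of over 50% in size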
# EPAC1 agonist = qHTS for Agonist of cAMP-regulated guanine nucleotide exchange factor 3 (EPAC1): primary screen | EPAC1 agonist qHTS, biochemical assay; response scale: 100% = response to 6.5 mM cAMP | Potency, µM (titrated, usually from 154 µM), for inactives: at the top dose activation, actives largely listed as activators | actives 0.073% (n = 360,000) | AID 720707, 2013; also: potency is read from the fitted curve at half-maximal effect; nearly all actives have a fitted effect of over 60% in size
#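 Fluorescent GDP-exchange assay: 100 nM EPAC1 with 250 nM Rap1B preloaded with BODIPY-GDP and 50 uM GDP; compounds tested as concentration series, 5 min at room temperature, then read every 5 min for 30 min (ex 480/em 540 nm); normalized to 6.5 mM cAMP.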
# hERG WT inh = qHTS for Inhibitors of KCHN2 3.1: Wildtype qHTS | Voltage-gated inwardly rectifying potassium channel KCNH2 (Homo sapiens), Q12809 | U2OS, BacMam KCNH2, thallium flux FluxOr; stronger effect = lower value | activity change, % at 1.84 µM | actives 0.37% (n = 340,000) | AID 720551, 2013;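 active = maximum activity change below -70%; inconclusive = maximum activity change between -70% and -50%; inactive = maximum activity change above -50%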; also: % is scaled to controls: 0 for no effect and ±100 for the full control effect
#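 U2OS cells were transduced with wild-type KCNH2 virus (2.03 x 10^8 / mL) for 4 h at room temperature, then cultured overnight at 37 C. Thallium flux was read with FluxOr dye. Rate constants were normalized to DMSO controls.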
# EPAC2 ag = qHTS for Agonist of cAMP-regulated guanine nucleotide exchange factor 4 (EPAC2): primary screen | actives 0.079% (n = 360,000) | Rap guanine nucleotide exchange factor 4 (Homo sapiens), Q8WZA2 | Potency, µM (top dose mostly 154 µM), for inactives: at the top dose activation, most hits filed as activators | AID 720711, 2013 | EPAC2 activation, biochemical qHTS; response scale: 100% = 6.5 mM cAMP response; also: potency is read from the fitted curve at half-maximal effect; nearly all actives have a fitted effect of over 50% in size
#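 Each well held 100 nM EPAC2, 250 nM RAP1B-BODIPY-GDP and 50 uM GDP. Fluorescence, read at 5-min intervals to 30 min, was referenced to a 6.5 mM cAMP positive control.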
# The depositor's hits bear a star; ? = inconclusive; / = no result given. Compounds with a hit are over-represented: about 1.4% of the library has one in this group of screens. Unless noted, calls follow the shape of the dose curve; as a rule, active = well fitted curve in the direction sought with a large enough effect; inconclusive = small, poorly fitted or top-dose-only effect, or another doubt; inactive = no such curve, though single readings can be large; an effect the other way counts as inactive or inconclusive.
SMILES,EPAC2 antagonist,KCNH2 3.1 inh,EPAC1 antagonist,EPAC1 agonist,hERG WT inh,EPAC2 ag
O=C(NCc1ccccc1)c1onc(CSc2ccc(F)cc2)c1C(=O)NCc1ccccc1,9%,9,-7%,-6%,1,15%
O=C(CSc1ccc(Cl)cc1)Nc1ccccc1N1CCN(C(=O)c2ccc(Cl)cc2)CC1,2%,-41,-14%,2%,3,7%
Fc1ccc(NC(=S)NNc2ncc(C(F)(F)F)cc2Cl)c(F)c1,5%,0,-10%,-4%,-7,3%
COC(=O)C[C@H]1C=C[C@H](NC(=O)c2cccc(F)c2)[C@@H](CO)O1,10%,/,8%,2%,/,3%
Cc1c(OC(C)C(=O)NCc2ccncc2)ccc2c3c(c(=O)oc12)CCCC3 (stereo not given),0%,-78*,-15%,2%,-10,0%
Cc1cccc(-n2c(SCC(=O)Nc3ccc4c(c3)OCO4)nnc2-c2ccoc2C)c1,-7%,-71*,-14%,0%,-90*,6%
COCCN=c1scc(-c2cccs2)n1/N=C/c1ccc(O)c(O)c1O,0%,-4,56µM*,1%,1,13%
C(=N\n1cnnc1)/c1cccs1,4%,-86*,4%,8%,12,5%
O=C(NCCCN1CCc2ccccc2C1)Nc1ccc(Br)cc1,-3%,-80*,-11%,8%,4,15%
O=C(O)CN1C(=O)/C(=C\c2cc(Br)ccc2OCc2ccc(Cl)cc2)SC1=S,50µM*,8,?,-2%,6,-2%
COc1cccc(COC(=O)c2ccc3c(c2)NC(=O)C(C)S3)c1OC (stereo not given),-5%,-14,-18%,-13%,4,-8%
COC(=O)[C@H](CCSC)NS(=O)(=O)c1ccccc1Br,8%,-16,-4%,-17%,0,6%
CN1CCN(c2ccc(NC(=O)c3ccc(-c4ccc(Br)cc4)o3)cc2)CC1,-8%,-71*,-27%,9%,33,6%
CCN1C(=O)/C(=C/C=C2/Sc3ccccc3N2CCO)SC1=S,-25%,-7,-25%,1%,-5,14%
CC(C)(C)OC(=O)C[C@H]1C/C=C\C[C@H](CC(=O)N(CCO)Cc2ccccc2)C(=O)N[C@H](C(C)(C)C)COC1=O,-7%,-5,7%,-30%,-13,-5%
CC(C)(C)N1CC(c2nc3ccccc3n2CCOc2ccccc2)CC1=O (stereo not given),-11%,11,10%,-5%,0,10µM*
O=C(CCCN1C(=O)/C(=C/c2cccs2)SC1=S)Nc1ccccn1,5%,11,-1%,-3%,0,2%
CCOC(=O)N1CC=C2C(C#N)=C(N)C(C#N)(C#N)[C@H](c3ccsc3)[C@H]2C1,-3%,9,-8%,20%,-17,15%
CCn1c(SCCOc2ccc(OC)cc2)nnc1C(CO)NC(=O)c1ccc(OC)cc1 (stereo not given),-2%,3,2%,-1%,3,10%
O=C(O)CCCN1C(=O)/C(=C/c2cn(-c3ccccc3)nc2-c2cccs2)SC1=S,83%,11,20%,56µM*,-3,?
Cn1c(SC(C(=O)Nc2ccc(F)cc2)c2ccccc2)nc2ccccc21 (stereo not given),-6%,-82*,-19%,6%,-9,9%
